Measured values published in PubChem BioAssay (NCI).
The panel holds about 83,000 compounds, 20% with a hit somewhere; the sample as a whole holds those more often.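 Each cell line was grown in a 96-well plate and treated with one concentration of compound for 48 hours. Values below 10 were considered active.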 The source made the active and inactive calls.

How the values were obtained:
Experiment in all cases: NCI-60 one-dose screen, 48 h (100 = growth as untreated, 0 = no growth, -100 = all killed)
Conditions in all cases: 10 µM unless noted
SR leukemia = test system: SR leukemia
RPMI-8226 leukemia = test system: RPMI-8226 leukemia
OVCAR-8 ovarian = test system: OVCAR-8 ovarian
OVCAR-5 ovarian = test system: OVCAR-5 ovarian
OVCAR-4 ovarian = test system: OVCAR-4 ovarian
SK-OV-3 ovarian = test system: SK-OV-3 ovarian
IGROV1 ovarian = test system: IGROV1 ovarian
OVCAR-3 ovarian = test system: OVCAR-3 ovarian
HS 578T breast = test system: HS 578T breast
NCI/ADR-RES ovarian = test system: NCI/ADR-RES ovarian

Measured: growth

O=S(=O)(NCCCNc1cc(-c2cn(-c3ccccc3)nc2-c2cccc(O)c2)ccn1)c1cccc(F)c1
inactive: SR leukemia 35% | RPMI-8226 leukemia 32% | OVCAR-8 ovarian 39.8% | OVCAR-5 ovarian 68.3% | OVCAR-4 ovarian 50.2% | SK-OV-3 ovarian 72% | IGROV1 ovarian 53.8% | OVCAR-3 ovarian 65.6% | HS 578T breast 41.7% | NCI/ADR-RES ovarian 49.3%

O=c1[nH]c2ccccc2cc1-c1nnc(Cc2ccccc2)o1
inactive: SR leukemia 31.6% | RPMI-8226 leukemia 15.3% | OVCAR-8 ovarian 57.8% | OVCAR-5 ovarian 120% | OVCAR-4 ovarian 61.3% | SK-OV-3 ovarian 92.8% | IGROV1 ovarian 66% | OVCAR-3 ovarian 69.6% | HS 578T breast 90.1% | NCI/ADR-RES ovarian 89.8%

O=[N+]([O-])c1ccc(S(=O)(=O)N2CCN(c3ccnc4cc(Cl)ccc34)CC2)c([N+](=O)[O-])c1
active: SR leukemia 3.12%
inactive: RPMI-8226 leukemia 25.7% | OVCAR-8 ovarian 97.1% | OVCAR-5 ovarian 106% | OVCAR-4 ovarian 95.3% | SK-OV-3 ovarian 105% | IGROV1 ovarian 99.5% | OVCAR-3 ovarian 93% | HS 578T breast 89.1% | NCI/ADR-RES ovarian 95.5%

CC(=O)OCC1OC(OCC2OC(OC(C)=O)C(OC(C)=O)C(OC(C)=O)C2OC(C)=O)C(OC(C)=O)C(OC(C)=O)C1OC(C)=O (stereo not given)
inactive: SR leukemia 98% | RPMI-8226 leukemia 99.3% | OVCAR-8 ovarian 95.2% | OVCAR-5 ovarian 101% | OVCAR-4 ovarian 107% | SK-OV-3 ovarian 89.9% | IGROV1 ovarian 106% | OVCAR-3 ovarian 109% | HS 578T breast 97.2% | NCI/ADR-RES ovarian 101%

CC1CCN(C(=O)CSc2nc3sc4c(c3c(=O)[nH]2)CCCC4)CC1
inactive: SR leukemia 85.5% | RPMI-8226 leukemia 82.4% | OVCAR-8 ovarian 102% | OVCAR-5 ovarian 102% | OVCAR-4 ovarian 108% | SK-OV-3 ovarian 103% | IGROV1 ovarian 87.7% | OVCAR-3 ovarian 116% | HS 578T breast 113% | NCI/ADR-RES ovarian 109%

COc1cccc(-c2nc3sccn3c2-c2ccnc(NCCNS(=O)(=O)c3ccccc3)n2)c1
inactive: SR leukemia 70.3% | RPMI-8226 leukemia 49.5% | OVCAR-8 ovarian 49.2% | OVCAR-5 ovarian 124% | OVCAR-4 ovarian 57.4% | SK-OV-3 ovarian 79.9% | IGROV1 ovarian 63.2% | OVCAR-3 ovarian 68.3% | HS 578T breast 107% | NCI/ADR-RES ovarian 47.1%

O=C(CNc1c(Cl)cccc1Cl)Nc1ccc(-c2nc3ccccc3s2)cc1
inactive: SR leukemia 10.7% | RPMI-8226 leukemia 59.8% | OVCAR-8 ovarian 66.7% | OVCAR-5 ovarian 110% | OVCAR-4 ovarian 17.5% | SK-OV-3 ovarian 97.8% | IGROV1 ovarian 49.3% | OVCAR-3 ovarian 54.4% | HS 578T breast 87.2% | NCI/ADR-RES ovarian 64%

COc1cc(NC(=O)c2cc3ccccc3nc2Nc2ccc(F)cc2)cc(OC)c1OC
inactive: SR leukemia 35.7% | RPMI-8226 leukemia 29.8% | OVCAR-8 ovarian 43.3% | OVCAR-5 ovarian 68.8% | OVCAR-4 ovarian 47.7% | SK-OV-3 ovarian 72.8% | IGROV1 ovarian 54.5% | OVCAR-3 ovarian 36.2% | HS 578T breast 75.5% | NCI/ADR-RES ovarian 39.7%

O=C(CN1CCOCC1)Nc1ccc(-c2nc3ccccc3s2)cc1
inactive: SR leukemia 102% | RPMI-8226 leukemia 94% | OVCAR-8 ovarian 102% | OVCAR-5 ovarian 93.4% | OVCAR-4 ovarian 101% | SK-OV-3 ovarian 121% | IGROV1 ovarian 106% | OVCAR-3 ovarian 96.3% | HS 578T breast 110% | NCI/ADR-RES ovarian 105%

O=C(NNC(=S)Nc1ccccc1)c1ccccn1
inactive: RPMI-8226 leukemia 37.6% | OVCAR-8 ovarian 23.2% | OVCAR-5 ovarian 51.3% | OVCAR-4 ovarian 20.1% | SK-OV-3 ovarian 33.5% | IGROV1 ovarian 21.2% | OVCAR-3 ovarian 33.6% | HS 578T breast 65.8% | NCI/ADR-RES ovarian 24.7%
active: SR leukemia 9.67%

CNC(=O)c1cc(Oc2ccc3c(c2)sc2nc(-c4ccc(Cl)cc4)cn23)ccn1
inactive: SR leukemia 82.9% | RPMI-8226 leukemia 92.4% | OVCAR-8 ovarian 73% | OVCAR-5 ovarian 113% | OVCAR-4 ovarian 55.2% | SK-OV-3 ovarian 66.2% | IGROV1 ovarian 87.6% | OVCAR-3 ovarian 82.7% | HS 578T breast 70.5% | NCI/ADR-RES ovarian 84.7%

O=C(Nc1cc(C(F)(F)F)cc(C(F)(F)F)c1)Nc1ccc(OCc2nnc(-c3ccc(Cl)cc3)o2)c(F)c1
inactive: OVCAR-8 ovarian 10.6% | OVCAR-4 ovarian 24% | IGROV1 ovarian 32.7% | OVCAR-3 ovarian 16% | HS 578T breast 28.1%
active: SR leukemia 0.985% | RPMI-8226 leukemia 3.52% | OVCAR-5 ovarian -5.15% | SK-OV-3 ovarian 5.55% | NCI/ADR-RES ovarian 4.95%

c1ccc2nc(-c3ccc4ccccc4n3)ccc2c1
inactive: SR leukemia 86.8% | RPMI-8226 leukemia 90.8% | OVCAR-8 ovarian 98.6% | OVCAR-5 ovarian 97.2% | OVCAR-4 ovarian 92.3% | SK-OV-3 ovarian 90.1% | IGROV1 ovarian 79.5% | OVCAR-3 ovarian 97.4% | HS 578T breast 105% | NCI/ADR-RES ovarian 99.7%

CC1=CNNc2c3ncnc-3ncn21
inactive: SR leukemia 97.4% | RPMI-8226 leukemia 103% | OVCAR-8 ovarian 107% | OVCAR-5 ovarian 101% | OVCAR-4 ovarian 111% | SK-OV-3 ovarian 103% | IGROV1 ovarian 108% | OVCAR-3 ovarian 105% | HS 578T breast 110% | NCI/ADR-RES ovarian 105%

Clc1ccc([I+]c2ccc(Cl)cc2Cl)c(Cl)c1
active: RPMI-8226 leukemia -25.7% | OVCAR-8 ovarian -1.2% | OVCAR-5 ovarian -25.9% | OVCAR-4 ovarian 0.221% | OVCAR-3 ovarian -75.5%
inactive: SR leukemia 22.8% | SK-OV-3 ovarian 96.7% | IGROV1 ovarian 39.7% | HS 578T breast 79% | NCI/ADR-RES ovarian 79.4%

O=C(Nc1ccc(Cl)cc1)c1cc(-c2ccc(F)cc2)c2sc(=O)[nH]c2n1
active: OVCAR-4 ovarian -0.62% | SK-OV-3 ovarian 0.427% | NCI/ADR-RES ovarian 3.43%
inactive: SR leukemia 16.6% | RPMI-8226 leukemia 10.9% | OVCAR-8 ovarian 13% | OVCAR-5 ovarian 72.2% | IGROV1 ovarian 29.3% | OVCAR-3 ovarian 14% | HS 578T breast 29.4%

CC(C)C(C(=O)CCN(C)C)c1ccc(Cl)cc1 (stereo not given)
inactive: SR leukemia 84% | RPMI-8226 leukemia 67.5% | OVCAR-8 ovarian 93.3% | OVCAR-5 ovarian 115% | OVCAR-4 ovarian 109% | SK-OV-3 ovarian 85.2% | IGROV1 ovarian 105% | OVCAR-3 ovarian 108% | HS 578T breast 101% | NCI/ADR-RES ovarian 106%

NS(=O)(=O)c1ccc(NCC(=O)Nc2ccc(-c3nc4ccccc4s3)cc2)cc1
inactive: SR leukemia 16% | RPMI-8226 leukemia 36.7% | OVCAR-8 ovarian 82.7% | OVCAR-5 ovarian 106% | OVCAR-4 ovarian 67.2% | SK-OV-3 ovarian 106% | IGROV1 ovarian 59% | OVCAR-3 ovarian 34.3% | HS 578T breast 98.3% | NCI/ADR-RES ovarian 94%

O=C(CSc1nc(-c2ccc(Cl)cc2)cn1-c1ccc(Cl)cc1)c1ccc(Br)cc1
inactive: SR leukemia 92.7% | RPMI-8226 leukemia 86.1% | OVCAR-8 ovarian 48% | OVCAR-5 ovarian 84.1% | SK-OV-3 ovarian 79% | IGROV1 ovarian 59.9% | OVCAR-3 ovarian 84.9% | HS 578T breast 63.2% | NCI/ADR-RES ovarian 70.6%
active: OVCAR-4 ovarian 9.78%

O=C1N=C(c2c(-c3[nH]c(=O)c4ccc(Br)cc4c3O)c(O)c3ccccc3c2O)C(=O)c2cc(Br)ccc21
active: RPMI-8226 leukemia 6.4% | OVCAR-8 ovarian -23.5% | OVCAR-4 ovarian -59.7% | SK-OV-3 ovarian -32.6% | IGROV1 ovarian -55.9% | OVCAR-3 ovarian -81.5% | HS 578T breast -21.9% | NCI/ADR-RES ovarian -28.9%
inactive: SR leukemia 20.8% | OVCAR-5 ovarian 10.4%

CC(C)CCN(CCCNc1c2c(nc3ccccc13)CCCC2)CCC(C)C
active: SR leukemia 5.77%
inactive: RPMI-8226 leukemia 56.4% | OVCAR-8 ovarian 91.1% | OVCAR-5 ovarian 83.6% | OVCAR-4 ovarian 66.3% | SK-OV-3 ovarian 94.3% | IGROV1 ovarian 81.8% | OVCAR-3 ovarian 93.9% | HS 578T breast 87.6% | NCI/ADR-RES ovarian 87.8%

CC(=O)Nc1ccc2c(c1)/C(=C\C=C/c1ccc([N+](C)(C)C)cc1)c1ccccc1-2
inactive: SR leukemia 90% | RPMI-8226 leukemia 73.6% | OVCAR-8 ovarian 57.4% | OVCAR-5 ovarian 53.9% | OVCAR-4 ovarian 28.1% | SK-OV-3 ovarian 70.2% | IGROV1 ovarian 67.1% | OVCAR-3 ovarian 78% | HS 578T breast 25.3% | NCI/ADR-RES ovarian 101%

COc1ccc(-c2nc3sccn3c2-c2ccnc(NCCCNS(=O)(=O)c3ccc4ccccc4c3)n2)cc1
inactive: SR leukemia 57% | RPMI-8226 leukemia 54.9% | OVCAR-8 ovarian 57.3% | OVCAR-5 ovarian 132% | OVCAR-4 ovarian 68.1% | SK-OV-3 ovarian 95.1% | IGROV1 ovarian 75.3% | OVCAR-3 ovarian 82.7% | HS 578T breast 92.1% | NCI/ADR-RES ovarian 53.5%

CCc1cccc(C)c1NC(=O)c1sc2nc3c(cc2c1N)C(=O)CCC3
active: SR leukemia 2.24% | RPMI-8226 leukemia 9.64% | OVCAR-3 ovarian -26% | NCI/ADR-RES ovarian 8.17%
inactive: OVCAR-8 ovarian 27.9% | OVCAR-5 ovarian 29.2% | OVCAR-4 ovarian 76.3% | SK-OV-3 ovarian 10.4% | IGROV1 ovarian 30.7% | HS 578T breast 24.8%

COc1cc(/C=C2\CCCC3=C2N=C2SC(C)=NN2C3c2cc(OC)c(OC)c(OC)c2)cc(OC)c1OC (stereo not given)
inactive: OVCAR-5 ovarian 67.3% | OVCAR-4 ovarian 54.3% | SK-OV-3 ovarian 60.3% | IGROV1 ovarian 24.4% | OVCAR-3 ovarian 21.2% | HS 578T breast 25%
active: SR leukemia 4.78% | RPMI-8226 leukemia -25.6% | OVCAR-8 ovarian 4.84% | NCI/ADR-RES ovarian 8.69%

CN(C)CCCNC(=O)C(c1ccccc1)c1ccccc1
inactive: SR leukemia 105% | RPMI-8226 leukemia 101% | OVCAR-8 ovarian 102% | OVCAR-5 ovarian 111% | OVCAR-4 ovarian 118% | SK-OV-3 ovarian 112% | IGROV1 ovarian 117% | OVCAR-3 ovarian 113% | HS 578T breast 110% | NCI/ADR-RES ovarian 97.7%

COc1cc(CCn2nnc3c(Nc4ccc(N5CCOCC5)cc4)ncnc32)cc(OC)c1
inactive: SR leukemia 64.2% | RPMI-8226 leukemia 72.8% | OVCAR-8 ovarian 109% | OVCAR-5 ovarian 95.3% | OVCAR-4 ovarian 91.1% | SK-OV-3 ovarian 112% | IGROV1 ovarian 110% | OVCAR-3 ovarian 92.8% | HS 578T breast 91.2% | NCI/ADR-RES ovarian 86.3%
